# Experimental data published in PubChem BioAssay (NCI).
# About 83,000 compounds went through this panel and 20% of them were active in at least one assay; those are over-represented in the sample as a whole.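 Compound tested at a single concentration for 48 hours in 96-well plates; a percent growth value below 10 was scored as active.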 Active and inactive are the calls of the source.
# System: T-47D breast
# Test: NCI-60 one-dose screen, 48 h (100 = growth as untreated, 0 = no growth, -100 = all killed)
# Conditions: 10 µM unless noted
# Protocol: Growth inhibition of the T-47D human tumor cell line is measured as a screen for anti-cancer activity. Cells are grown in 96 well plates and exposed to the test compound for 48 hours. Compounds are tested at a single concentration, which is 10^-5 M for most compounds. The reported endpoint is percent growth (GI% or GIPRCNT), where numbers from 0 - 100% represent growth inhibition, and numbers from -100% - 0 represent cell death. For example, a value of 40 represents 60% growth inhibition. A value of 0 means no net growth occurred over the course of the experiment. A value of -40 indicates 40% of cells at the beginning of the experiment died by the end of the experiment. A value of -100 means all cells are dead at the end of the experiment.
# NCI-60 Human Tumor Cell Lines Screen was performed using the standard one-dose NCI protocol, which is described in more detail at https://dtp.cancer.gov/discovery_development/nci-60/default.htm.
# Compounds with GIPRCNT values below 10 were considered active. Activity score was based on GIPRCNT using the following formula: […]
# Score is 0 for GIPRCNT values of 100 or above, 50 for GIPRCNT values of 0, and 100 for GIPRCNT values of -100.
row,Compound,growth
1,CCOC(=O)C1CN(Cc2ccccc2)C(=O)C1=O (stereo not given),104% (inactive)
2,N#Cc1c2c(c(N)[nH]c1=O)C(=O)NC2(O)c1ccccc1 (stereo not given),103% (inactive)
3,COc1cc(C(=O)NNC(=O)c2ccccc2O)cc(OC)c1OC,82.5% (inactive)
4,CCn1cc(/C=C2\Oc3cc(OCC#N)ccc3C2=O)c2cc(OC)ccc21,48.4% (inactive)
5,Cc1c(Cl)ccc2c(C(=O)Cl)cc(-c3ccccc3)nc12,90.9% (inactive)
6,O=C1CCC(=O)N1C1CCCCC1,85.8% (inactive)
7,O=C(Nc1ccc(-n2cc(-c3ccncc3)c(-c3ccc(O)c(Cl)c3)n2)cc1)c1cc(Cl)cc(Cl)c1,49.3% (inactive)
8,COc1cccc(C2CC(c3cc(OC)c(OC)c(OC)c3)=NN2)c1 (stereo not given),78.7% (inactive)
9,CNCCCOc1c(Br)cc(CCNC(=O)/C(Cc2cc(Br)c(OC)c(Br)c2)=N/O)cc1Br,-27.5% (active)
10,CCC1(C(N)=O)CC2C=CC1CC2 (stereo not given),101% (inactive)
11,CC1CCc2cc(F)cc3c(=O)c(C(=O)O)cn1c23 (stereo not given),99.7% (inactive)
12,O=C(Nc1cccc(-n2ccc3c(NC(=O)c4ccccc4)nccc32)c1)Nc1ccc(Cl)c(C(F)(F)F)c1,54.3% (inactive)
13,O=C(NCCNc1nccc(-c2c(-c3cccc(O)c3)nc3sccn23)n1)c1cc(N2CCOCC2)cc(C(F)(F)F)c1,77.7% (inactive)
14,C=CCn1c(SCC(=O)Nc2ccc(C(=O)/C=C/c3cc(OC)c(OC)c(OC)c3)cc2)nnc1-c1ccc(OC)cc1,-2.4% (active)
15,CN1CCN(C(=O)/C=C/c2ccc([N+](=O)[O-])o2)CC1,110% (inactive)
16,O=C(NCCNc1nccc(-c2c(-c3cccc(O)c3)nc3sccn23)n1)c1ccccc1O,61.8% (inactive)
17,C[C@]12CC[C@@H]3c4ccc(O)c(N)c4CC[C@H]3[C@@H]1CC[C@@H]2O,124% (inactive)
18,COc1ccc(C2CC(c3cc(Cl)c(C)cc3OC)=NN2c2ccc(S(N)(=O)=O)cc2)cc1OC (stereo not given),77% (inactive)
19,CCOc1cccc(Nc2nc(N)nc3[nH]c4ccc(O)cc4c23)c1,18.8% (inactive)
20,O=c1c(-c2ccc3c(c2)OCO3)coc2c(CO)c(O)ccc12,19.2% (inactive)

row,Compound,growth
1,Cc1ccc2c(C3C(C#N)=C(N)Oc4cc5ccccc5cc43)cc(=O)oc2c1 (stereo not given),35.9% (inactive)
2,Nc1ncnc2c1ccn2-c1cccc(NC(=O)c2cccc(C(F)(F)F)c2)c1,59.2% (inactive)
3,COc1ccc(-c2nnc(SCC(=O)Nc3ccc(C(=O)/C=C/c4ccccc4)cc3)o2)cc1OC,98.7% (inactive)
4,FC(F)(F)c1cn(CC2CNC2)c2ncnc(Cl)c12,102% (inactive)
5,COc1ccccc1S(=O)(=O)Nc1ccc2c3c(cc(-c4ccoc4)nc13)C(=O)N2C,70.1% (inactive)
6,O=C(CSc1nnc(-c2cc3c([nH]c4ccccc43)c(-c3cccc(O)c3)n2)n1-c1ccccc1)c1ccccc1,53% (inactive)
7,CC(=O)c1ccc2c(c1)C1C=CCC1[C@H](c1cc3c(cc1Br)OCO3)N2 (stereo not given in full),36.2% (inactive)
8,COc1ccc(Cl)cc1NC(=O)c1cc2c(n1C)-c1nc(NC(=O)C(C)C)sc1CC2,68.2% (inactive)
9,Nc1nc(=S)ss1,98.9% (inactive)
10,COc1ccc(-c2nn(-c3ccc(NC(=O)Nc4cc(C(F)(F)F)cc(C(F)(F)F)c4)cc3)cc2-c2ccncc2)cc1Cl,25.3% (inactive)
11,CC12CCC3C(CCC4CC(O)CCC43C)C1C/C(=C/O)C(=O)O2 (stereo not given),106% (inactive)
12,CCC(C)Nc1ccc(N)cc1 (stereo not given),16.2% (inactive)
13,CC(C)CNCC(=O)Nc1ccc(Cc2ccc(NC(=O)CNCC(C)C)cc2)cc1,68% (inactive)
14,Cc1cc(NCCN(C(C)C)C(C)C)nc(/N=C(\N)Nc2ccc(Cl)c(C(F)(F)F)c2)n1,-54.3% (active)
15,COc1ccc2c(c1)/C(=C/c1c(-c3cc(OC)c(OC)c(OC)c3Br)nc3sccn13)C(=O)N2,90.1% (inactive)
16,CCOc1ccc(Cc2nccc3cc(OCC)c(OCC)cc23)cc1OCC,39.1% (inactive)
17,COc1cc([C@@H]2c3cc4c(cc3C(OC3O[C@@H]5COC(C)O[C@H]5[C@H](O)[C@H]3O)C3COC(=O)[C@@H]32)OCO4)cc(OC)c1O (stereo not given in full),23.9% (inactive)
18,O=C(Nc1ccc(F)cc1)Nc1ccc(Br)c(C(F)(F)F)c1,-4.72% (active)
19,CC(C)C(=O)Nc1nc2c(s1)CCCc1ccn(S(=O)(=O)c3ccccc3)c1-2,91.9% (inactive)
20,NC(=O)C1=C[C@H]2[C@H]3C=C[C@@]2(O)C(=O)O[C@@H]3O1,38.2% (inactive)
